These results are taken from PubChem BioAssay.

Assay [1] in a line: antimalarial activity against Dd2 strain (AID 2302;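 active = growth inhibition above 50% at the single 2 µM test dose, taken to imply half-maximal potency below 2 µM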;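 note: 0% = DMSO untreated growth and 100% = chloroquine plus artemisinin killed control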). Conditions: P. falciparum Dd2 in RBCs, LDH growth readout, 72 h; at 2 µM; active compounds read high.
Assay [2] is described as follows: HepG2 cytotoxicity, primary screen, cytotoxicity control for P. falciparum antimalarial project, cell-based, ATP luminescence (AID 2303;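 active = inhibition above 50%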;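 note: 0% = DMSO wells and 100% = digitonin-killed cells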). The conditions noted are these: HepG2 viability, 24-48 h, at 10 µM, active compounds read high.
Assay [3] deals with L-lactate dehydrogenase (Plasmodium falciparum (isolate CDC / Honduras)) (UniProt Q27743). As to the kind of experiment: PfLDH activity inhibition – cell lysate, 3D7 strain, counter-screen for P. falciparum growth inhibition project (AID 2304).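 Note: 0% = vehicle and 100% = reference inhibitor.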 Conditions: P. falciparum 3D7 crude extract, LDH APAD/NBT absorbance; at 2 µM; active compounds read high. (Counterscreens check selectivity or assay interference.)
Sequence of L-lactate dehydrogenase (Plasmodium falciparum (isolate CDC / Honduras)) (Q27743 whole entry, looked up): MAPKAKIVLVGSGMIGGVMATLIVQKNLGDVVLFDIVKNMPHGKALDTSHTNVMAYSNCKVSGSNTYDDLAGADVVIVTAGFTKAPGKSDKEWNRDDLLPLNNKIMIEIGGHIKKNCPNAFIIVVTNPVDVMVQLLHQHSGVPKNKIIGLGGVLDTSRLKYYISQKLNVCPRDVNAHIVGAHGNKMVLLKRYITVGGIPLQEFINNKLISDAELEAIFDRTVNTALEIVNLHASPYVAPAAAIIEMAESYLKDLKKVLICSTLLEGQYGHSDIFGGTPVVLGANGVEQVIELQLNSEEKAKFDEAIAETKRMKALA

Assay [4] in a line: inhibition of 3D7 malaria parasite growth – strain 3D7 (AID 2306).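 Note: 0% = DMSO wells and 100% = chloroquine plus artemisinin control wells.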 The conditions noted are these: P. falciparum 3D7 erythrocytic growth, LDH absorbance, 72 h; at 2 µM; active compounds read high.
Assay [5] deals with Calcium-dependent protein kinase 1 (Plasmodium falciparum (isolate 3D7)) (UniProt P62344). As to the kind of experiment: PfCDPK1 kinase inhibitors, biochemical, TCAMS library (AID 1159585; cut-off not given, nearly all actives have IC50 up to about 0.98 µM;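 note: inhibitors leave more ATP so luminescence rises with inhibition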). Conditions: recombinant PfCDPK1, Kinase-Glo ATP depletion luminescence. Background: Kinase-Glo measures the ATP left after a reaction by luminescence.
Sequence of Calcium-dependent protein kinase 1 (Plasmodium falciparum (isolate 3D7)) (P62344 whole entry, looked up): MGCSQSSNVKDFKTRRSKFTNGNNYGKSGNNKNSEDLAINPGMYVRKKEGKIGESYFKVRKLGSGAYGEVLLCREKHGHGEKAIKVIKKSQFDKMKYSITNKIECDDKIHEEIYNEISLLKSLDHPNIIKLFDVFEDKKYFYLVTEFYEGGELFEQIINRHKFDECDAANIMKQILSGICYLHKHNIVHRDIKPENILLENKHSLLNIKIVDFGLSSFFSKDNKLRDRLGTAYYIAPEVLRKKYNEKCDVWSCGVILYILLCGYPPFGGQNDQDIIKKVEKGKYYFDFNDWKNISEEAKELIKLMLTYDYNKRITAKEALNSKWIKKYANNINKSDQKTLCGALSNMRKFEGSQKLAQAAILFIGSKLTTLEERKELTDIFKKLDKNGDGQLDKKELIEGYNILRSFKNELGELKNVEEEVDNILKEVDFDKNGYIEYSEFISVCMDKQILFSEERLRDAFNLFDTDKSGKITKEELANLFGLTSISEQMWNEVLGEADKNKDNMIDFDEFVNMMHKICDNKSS
For assay [6], the target named is Plasmodium falciparum protein kinase 6 (PK6, PF3D7_1337100) (UniProt Q8IDW1). As to the kind of experiment: PfPK6 kinase inhibitors, biochemical, TCAMS library (AID 1159586). Conditions: recombinant PfPK6, Kinase-Glo ATP depletion luminescence.
Sequence of Plasmodium falciparum protein kinase 6 (PK6, PF3D7_1337100) (Q8IDW1 1-305): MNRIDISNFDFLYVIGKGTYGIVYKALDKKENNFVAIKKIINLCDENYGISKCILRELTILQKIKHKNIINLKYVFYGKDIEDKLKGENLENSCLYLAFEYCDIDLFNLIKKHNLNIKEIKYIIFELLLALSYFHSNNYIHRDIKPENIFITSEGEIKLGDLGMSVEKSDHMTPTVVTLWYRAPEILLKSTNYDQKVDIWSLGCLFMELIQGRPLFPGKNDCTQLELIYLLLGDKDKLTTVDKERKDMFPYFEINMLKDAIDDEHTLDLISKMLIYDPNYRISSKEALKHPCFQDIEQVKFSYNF
Assay [7] deals with Protein kinase 7 (PK7), Plasmodium falciparum 3D7 (PF3D7_0213400) (UniProt Q7YTF7). As to the kind of experiment: inhibition of Plasmodium PK7 catalytic activity – biochemical, TCAMS antimalarial set, Kinase-Glo luminescence (AID 1159587). Conditions: recombinant PfPK7, Kinase-Glo ATP depletion luminescence.
Sequence of Protein kinase 7 (PK7), Plasmodium falciparum 3D7 (PF3D7_0213400) (Q7YTF7 1-343): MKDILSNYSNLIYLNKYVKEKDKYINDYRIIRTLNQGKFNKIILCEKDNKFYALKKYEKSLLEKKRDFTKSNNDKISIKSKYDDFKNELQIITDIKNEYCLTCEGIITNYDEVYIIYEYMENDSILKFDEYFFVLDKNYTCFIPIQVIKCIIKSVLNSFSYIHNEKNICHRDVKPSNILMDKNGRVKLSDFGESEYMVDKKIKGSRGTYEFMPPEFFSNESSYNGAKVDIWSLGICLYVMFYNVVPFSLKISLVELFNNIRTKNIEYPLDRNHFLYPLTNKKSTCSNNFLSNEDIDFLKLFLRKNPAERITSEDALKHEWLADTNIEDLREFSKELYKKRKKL
For assay [8], the target named is Calcium-dependent protein kinase 4 (Plasmodium falciparum (isolate 3D7)) (UniProt Q8IBS5). Nature of the assay: PfCDPK4 kinase inhibitors, biochemical, TCAMS library (AID 1159588; cut-off not given, nearly all actives have IC50 up to about 0.91 µM). The conditions noted are these: recombinant PfCDPK4, Kinase-Glo ATP depletion luminescence.
Sequence of Calcium-dependent protein kinase 4 (Plasmodium falciparum (isolate 3D7)) (Q8IBS5 whole entry, looked up): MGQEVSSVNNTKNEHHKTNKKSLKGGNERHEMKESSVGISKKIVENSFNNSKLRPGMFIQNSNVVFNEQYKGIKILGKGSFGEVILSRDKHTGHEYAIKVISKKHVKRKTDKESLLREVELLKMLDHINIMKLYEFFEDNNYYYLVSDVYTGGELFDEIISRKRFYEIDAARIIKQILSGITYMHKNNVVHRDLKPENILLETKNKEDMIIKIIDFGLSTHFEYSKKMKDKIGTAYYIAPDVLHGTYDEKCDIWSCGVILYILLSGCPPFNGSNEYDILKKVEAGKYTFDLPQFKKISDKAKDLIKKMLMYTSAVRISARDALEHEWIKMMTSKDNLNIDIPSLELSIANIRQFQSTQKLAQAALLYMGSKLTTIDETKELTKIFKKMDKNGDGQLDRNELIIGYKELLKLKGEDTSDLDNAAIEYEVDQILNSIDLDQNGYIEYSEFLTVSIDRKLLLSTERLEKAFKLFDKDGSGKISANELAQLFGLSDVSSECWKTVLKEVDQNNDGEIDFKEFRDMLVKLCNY

Each structure is given as a SMILES string. A number with no mark means an inactive call. For some assays here: Potency and affinity values are given separately. Activity calls are given as the source filed them. Unless noted, the rule behind the calls is not given here.

`CCOc1cc(C(=O)Nc2ccc3nc(N4CCCCC4)cc(C)c3c2)cc(OCC)c1OCC`: the growth inhibition in assay [1] was 2%; in assay [4], 100% (active). The inhibition in assay [2] was 26%; in assay [3], -6%. For the same molecule, the result in assay [5], in assay [6], in assay [7] and in assay [8] was inactive.
Turning to `COCCN1CCC(C(=O)NCC(C)(C)c2nc(-c3ccc(Br)c(O)c3)c(-c3ccncc3)[nH]2)CC1`, the growth inhibition in assay [1] is 6%; in assay [4], 99% (active). Besides, the inhibition is -12% in assay [2] and 3% in assay [3]. Besides, the outcome in assay [5], in assay [6], in assay [7] and in assay [8] was inactive.
On to `CCCOc1ccc(C=C(CC(=O)O)c2nc3ccccc3s2)cc1OCC`, for which the growth inhibition in assay [1] is 84% (active); in assay [4] it was 89% (active). Besides, the inhibition in assay [2] is 7%; in assay [3], -1%. For the same molecule, the result in assay [5], in assay [6], in assay [7] and in assay [8] was inactive.
Turning to `Nc1c(I)cc(C(=O)Nc2ccc3nc4c(c(N)c3c2)CCCC4)cc1I`, the growth inhibition in assay [1] was 99% (active); in assay [4] it was 100% (active). For the same molecule, the inhibition is 40% in assay [2] and 2% in assay [3]. In addition, the outcome in assay [5], in assay [6], in assay [7] and in assay [8] was inactive.
In the case of `CCCCCCSc1nnc(COc2cccc3ccccc23)n1-c1ccc(OC)cc1`, the values for the growth inhibition in assay [1] and in assay [4] were 100% (active) and 99% (active), respectively. Further, the figures for the inhibition in assay [2] and in assay [3] were 19% and 3%, respectively. In addition, the result in assay [5], in assay [6], in assay [7] and in assay [8] was inactive.
On to `COc1cc2cc(C(=O)Nc3ccccc3)c(N)nc2cc1OC`, for which the values for the growth inhibition in assay [1] and in assay [4] were -2% and 90% (active), respectively. The inhibition in assay [2] was 0%; in assay [3], -1%. The outcome in assay [5], in assay [6], in assay [7] and in assay [8] was inactive.
In the case of `COc1ccc(NC(=O)[C@H](CC(C)C)Nc2cc(C)nc(NCCc3ccccc3OC)n2)cc1`, the growth inhibition was 68% (active) in assay [1] and 99% (active) in assay [4]. In addition, the inhibition is 9% in assay [2] and -3% in assay [3]. In addition, the outcome in assay [5], in assay [6], in assay [7] and in assay [8] was inactive.
Consider `Cc1c(C)n(C2CCCC2)c2ncnc(OC3CCN(CC(=O)NC4CC4)CC3)c12`, for which the growth inhibition in assay [1] was 92% (active); in assay [4] it was 95% (active). Also, the inhibition was 13% in assay [2] and -4% in assay [3]. Also, the result in assay [5], in assay [6], in assay [7] and in assay [8] was inactive.
With `COc1ccc(N2CCN(CCCCNC(=O)c3ccc(NC(=O)c4cccc(Cl)c4)cc3)CC2)c(OC)c1`, the results for the growth inhibition in assay [1] and in assay [4] were 33% and 101% (active), respectively. The results for the inhibition in assay [2] and in assay [3] were 18% and 0%, respectively. Moreover, the outcome in assay [5], in assay [6], in assay [7] and in assay [8] was inactive.
As to `O=C(Nc1cccc(C(F)(F)F)c1)c1ccc(S(=O)(=O)NCC2CCCN(CC3CCCCC3)C2)cc1` (configuration not stated), the values for the growth inhibition in assay [1] and in assay [4] were 9% and 95% (active), respectively. The inhibition in assay [2] was 26%; in assay [3], -4%. Besides, the result in assay [5], in assay [6], in assay [7] and in assay [8] was inactive.
For the molecule `Cc1cccc(CNc2nc(C)cc(NCCC(=O)NCc3cccc(F)c3)n2)c1`, the results for the growth inhibition in assay [1] and in assay [4] were 13% and 84% (active), respectively. Moreover, the results for the inhibition in assay [2] and in assay [3] were 23% and -1%, respectively. The outcome in assay [5], in assay [6], in assay [7] and in assay [8] was inactive.
`Cc1cnc(C(=O)Nc2ccc3c(c2)CCCN(Cc2c[nH]c4cnccc24)C3)cn1`: the growth inhibition in assay [1] is 20%; in assay [4] it was 92% (active). In addition, the inhibition in assay [2] is 0%; in assay [3], -3%. The result in assay [5], in assay [6], in assay [7] and in assay [8] was inactive.
In the case of `CC(C)[C@H](NC(=O)c1ccc(O)c(-c2ccc(Cl)c(Cl)c2)c1)C(=O)NCCN1CCCC1`, the growth inhibition in assay [1] was 83% (active); in assay [4] it was 98% (active). The inhibition in assay [2] and in assay [3] was 4% throughout. Further, the outcome in assay [5], in assay [6], in assay [7] and in assay [8] was inactive.
`Nc1ccc(Nc2ccnc3ccc(C(F)(F)F)cc23)cc1O`: the growth inhibition in assay [1] is 59% (active); in assay [4] it was 98% (active). In addition, the inhibition in assay [2] is 1%; in assay [3] it was 5%. Moreover, the outcome in assay [5], in assay [6], in assay [7] and in assay [8] was inactive.
`COc1ccc2nccc(N3CCN(CCNCc4ccc5c(n4)NC(=O)CO5)CC3)c2c1`: the growth inhibition in assay [1] is 5%; in assay [4], 92% (active). Further, the inhibition in assay [2] was 18%; in assay [3], 5%. In addition, the outcome in assay [5], in assay [6], in assay [7] and in assay [8] was inactive.
In the case of `CC1CCN(CC[C@H]2CCCN2S(=O)(=O)c2cccc(NC(=O)Nc3ccc(C(F)(F)F)cc3)c2)CC1`, the growth inhibition is 41% in assay [1] and 100% (active) in assay [4]. Further, the results for the inhibition in assay [2] and in assay [3] were 12% and 2%, respectively. Also, the result in assay [5], in assay [6], in assay [7] and in assay [8] was inactive.
Consider `O=C(NC1CCN(Cc2ccccc2)CC1)c1ccc2c(=O)n(Cc3ccc(Cl)cc3)c(=S)[nH]c2c1`, for which the values for the growth inhibition in assay [1] and in assay [4] were 100% (active) and 101% (active), respectively. For the same molecule, the inhibition was 16% in assay [2] and 5% in assay [3]. Besides, the result in assay [5], in assay [6], in assay [7] and in assay [8] was inactive.
For the molecule `CCOc1ccc2nc3cc([N+](=O)[O-])ccc3c(N)c2c1`, the growth inhibition in assay [1] was 100% (active); in assay [4] it was 99% (active). In addition, the inhibition in assay [2] is 67% (active); in assay [3], 3%. Further, the outcome in assay [5], in assay [6], in assay [7] and in assay [8] was inactive.
For the molecule `CN(C)c1ccc(-c2csc(C(=O)NC3CCN(CCC(C)(C)C)C3)c2)cc1` (configuration not stated), the figures for the growth inhibition in assay [1] and in assay [4] were 36% and 95% (active), respectively. In addition, the results for the inhibition in assay [2] and in assay [3] were 20% and 2%, respectively. Moreover, the result in assay [5], in assay [6], in assay [7] and in assay [8] was inactive.

The inhibition is the relative decrease from the control value, in per cent.
